Data as given in PubChem BioAssay AID1159580 (chemical genetic matrix, 2015).
Where “and” joins values, the source holds several entries; their conditions need not be identical. Identical values can stand only once. Among all 5,500 compounds or so, about 2,000 (36%) were called active. Inconclusive results (about 18%) are left out. No stated cut-off is given here; in the data, active means normalized growth mostly below about 0.91 (no sharp cut-off); inconclusive means no clear call, values can overlap the other calls; inactive means mostly above about 0.92. The list shows a part of the results.

Assay: chemical genetic growth profiling, strain panel (AID 1159580);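 further: tested at 20 µM; growth read once vehicle control cultures reached saturation at 30 °C; 1 = growth at the plate median or of vehicle wells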
Settings: S. cerevisiae deletion strains, growth OD

Measured: normalized growth

O=C(OC[C@H]1O[C@H](OC(=O)c2cc(O)c(O)c(OC(=O)c3cc(O)c(O)c(O)c3)c2)[C@H](OC(=O)c2cc(O)c(O)c(OC(=O)c3cc(O)c(O)c(O)c3)c2)[C@@H](OC(=O)c2cc(O)c(O)c(OC(=O)c3cc(O)c(O)c(O)c3)c2)[C@@H]1OC(=O)c1cc(O)c(O)c(OC(=O)c2cc(O)c(O)c(O)c2)c1)c1cc(O)c(O)c(OC(=O)c2cc(O)c(O)c(O)c2)c1
0.0838 (active) and 1.05 (inactive): locus YHR030C, strain SLT2, stronger effect = lower value
inactive: locus YBR171W, strain sec66, stronger effect = lower value 0.931 | locus YDL005C, strain med2, stronger effect = lower value 1.02 | locus YDR001C, strain nth1, stronger effect = lower value 0.998 | locus YDR392W, strain spt3, stronger effect = lower value 0.742 | locus YEL061C, strain CIN8 (second series), stronger effect = lower value 0.926 | locus YER155C, strain BEM2 (second series), stronger effect = lower value 0.99 | locus YGL227W, strain vid30, stronger effect = lower value 1 | locus YGL240W, strain doc1, stronger effect = lower value 0.979 | locus YHR079C, strain IRE1, stronger effect = lower value 1.05 | locus YJL115W, strain asf1, stronger effect = lower value 0.979 | locus YJL129C, strain trk1, stronger effect = lower value 0.872 | locus YJL154C, strain vps35, stronger effect = lower value 0.965 | locus YJR066W, strain TOR1, stronger effect = lower value 0.967
active: locus YAL013W, strain DEP1, stronger effect = lower value 0.088 | locus YAL021C, strain ccr4, stronger effect = lower value 0.273 | locus YAL026C, strain drs2, stronger effect = lower value 0.572 | locus YAL030W, strain snc1, stronger effect = lower value 0.889 | locus YBL061C, strain skt5, stronger effect = lower value 0.68 | locus YBR009C, strain hhf1, stronger effect = lower value 0.788 | locus YBR021W, strain FUR4, stronger effect = lower value 0.148 | locus YBR023C, strain chs3, stronger effect = lower value 0.537 | locus YBR229C, strain ROT2, stronger effect = lower value 0.0601 | locus YBR231C, strain swc5, stronger effect = lower value 0.581 | locus YBR279W, strain paf1, stronger effect = lower value 0.686 | locus YCL011C, strain gbp2, stronger effect = lower value 0.782 | locus YCL016C, strain dcc1, stronger effect = lower value 0.735 | locus YCL029C, strain bik1, stronger effect = lower value 0.0912 | locus YCL061C, strain MRC1, stronger effect = lower value 0.759 | locus YCL069W, strain vba3, stronger effect = lower value 0.8 | locus YCR088W, strain abp1, stronger effect = lower value 0.834 | locus YDL035C, strain GPR1, stronger effect = lower value 0.0826 | locus YDL040C, strain nat1, stronger effect = lower value 0.824 | locus YDL074C, strain BRE1, stronger effect = lower value 0.148 | locus YDL101C, strain DUN1, stronger effect = lower value 0.0829 | locus YDL134C, strain PPH21, stronger effect = lower value 0.0788 | locus YDL185W, strain tfp1, stronger effect = lower value 0.0903 | locus YDL192W, strain arf1, stronger effect = lower value 0.0892 | locus YDR069C, strain doa4, stronger effect = lower value 0.524 | locus YDR101C, strain arx1, stronger effect = lower value 0.0922 | locus YDR137W, strain rgp1, stronger effect = lower value 0.327 | locus YDR150W, strain NUM1, stronger effect = lower value 0.0891 | locus YDR159W, strain sac3, stronger effect = lower value 0.66 | locus YDR162C, strain NBP2, stronger effect = lower value 0.079 | locus YDR195W, strain ref2 0.839 | locus YDR297W, strain sur2, stronger effect = lower value 0.823 | locus YDR318W, strain mcm21, stronger effect = lower value 0.0987 | locus YDR334W, strain swr1, stronger effect = lower value 0.632 | locus YDR335W, strain msn5, stronger effect = lower value 0.747 | locus YDR388W, stronger effect = lower value 0.0902 | locus YDR502C, strain sam2, stronger effect = lower value 0.101 | locus YEL003W, strain gim4, stronger effect = lower value 0.748 | locus YEL037C, strain rad23, stronger effect = lower value 0.771 | locus YEL061C, strain CIN8, stronger effect = lower value 0.0806 | locus YER015W, strain faa2, stronger effect = lower value 0.531 | locus YER016W, strain bim1, stronger effect = lower value 0.8 | locus YER110C, stronger effect = lower value 0.111 | locus YER111C, strain swi4, stronger effect = lower value 0.404 | locus YER155C, strain BEM2, stronger effect = lower value 0.112 | locus YER167W, strain BCK2, stronger effect = lower value 0.0894 | locus YFR010W, strain ubp6, stronger effect = lower value 0.701 | locus YGL078C, strain dbp3, stronger effect = lower value 0.0891 | locus YGL086W, strain mad1, stronger effect = lower value 0.0871 | locus YGL167C, strain pmr1, stronger effect = lower value 0.724 | locus YGL173C, strain kem1, stronger effect = lower value 0.54 | locus YGL248W, strain PDE1, stronger effect = lower value 0.0713 | locus YGL253W, strain hxk2, stronger effect = lower value 0.796 | locus YGR078C, strain PAC10, stronger effect = lower value 0.084 | locus YGR135W, strain pre9, stronger effect = lower value 0.0994 | locus YGR229C, strain SMI1, stronger effect = lower value 0.102 | locus YGR252W, strain gcn5, stronger effect = lower value 0.231 | locus YHR013C, strain ard1, stronger effect = lower value 0.597 | locus YHR027C, strain rpn1, stronger effect = lower value 0.455 | locus YHR079C, strain IRE1 (second series), stronger effect = lower value 0.0958 | locus YHR094C, strain hxt1, stronger effect = lower value 0.0909 | locus YHR129C, strain ARP1, stronger effect = lower value 0.105 | locus YHR142W, strain chs7, stronger effect = lower value 0.535 | locus YHR200W, strain rpn10, stronger effect = lower value 0.0922 | locus YIL066C, strain RNR3, stronger effect = lower value 0.0729 | locus YIL073C, strain SPO22, stronger effect = lower value 0.167 | locus YIL125W, strain kgd1, stronger effect = lower value 0.0846 | locus YIR030C, strain dcg1, stronger effect = lower value 0.0869 | locus YJL092W, strain hpr5, stronger effect = lower value 0.866 | locus YJL095W, strain BCK1 (second series), stronger effect = lower value 0.789 | locus YJL134W, strain LCB3, stronger effect = lower value 0.0741 | locus YJL164C, strain tpk1, stronger effect = lower value 0.781 | locus YJL166W, strain qcr8, stronger effect = lower value 0.839 | locus YJL168C, strain set2, stronger effect = lower value 0.087 | locus YJL187C, strain SWE1 (second series), stronger effect = lower value 0.0725 | locus YJR043C, strain POL32, stronger effect = lower value 0.101
0.0975 (active) and 1.03 (inactive): locus YJL095W, strain BCK1, stronger effect = lower value
